Pf Dd2 growth: blocks in vitro growth of P. falciparum Dd2; P. falciparum Dd2 growth, SYBR Green, 72 h; Potency, µM (series often up to 28.9 µM), without a hit: top-dose activity, negative = inhibition, usual class: inhibitors; 120,000 compounds, 4.3% hits; AID 1347417; active = well fitted inhibition curve with a large enough effect;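 also: plate controls were DMSO vehicle for no effect and reference drug for full effect; nearly all actives have a fitted effect of over 65% in size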
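Readout: SYBR Green fluorescence, 485 nm excitation, 535 nm emission, after ~16 h lysis at 37C. Before that, Dd2-infected red cells (2.5% hematocrit) grew 72 h with compound, 29 uM top final concentration.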
The depositor's hits bear a star; i = inactive; [ ] = remark or other dose. Only a selection was taken, and hits are over-represented in it overall. Potency is read from the fitted curve at half-maximal effect.

SMILES	Pf Dd2 growth
COC[C@H]1C[C@@H](NC(=O)c2ccccc2)[C@H](O)[C@@H]1O	17.6%[44.1 µM]
CN1C(=O)C2(c3ccccc31)N(c1ccc(Br)cc1)C(=O)CS2(=O)=O (stereo not drawn)	-18.4%
COc1ccc(C2=C(C(C)=O)Sc3nnc(-c4ccccc4)n3N2C(C)=O)cc1	-12.6%
Cc1ccc(NC(=O)/C(C#N)=C/c2ccccc2Cl)cc1C	18.5%
C=CCNC(=O)N[C@H]1CCN(C(=O)CC(C)(C)C)[C@@H]1C(=O)N(C)CC(N)=O	23.2%[44.1 µM]
COCCN1C(=O)CCC2(CNC(=O)c3ccncc3)CCCC=C12 (stereo not drawn)	46.2%
COC(=O)c1c(NC(=O)c2ccc(S(=O)(=O)N3CCCCC3)cc2)sc2c1CCN(C)C2	10µM*
COc1cccc(S(=O)(=O)N2CCC3(CC2)CC(OCC2CC2)CCO3)c1 (stereo not drawn)	-1.8%
O=C1NCCN2CC3(CCN(C(=O)Nc4ccc5c(c4)OCCO5)CC3)CC12 (stereo not drawn)	-28.3%
COc1ccc(C(=O)NC2CCN(c3cc(-c4ccc(Cl)cc4)[nH]n3)C2)cc1 (stereo not drawn)	8.91µM*
OC[C@@H]1CN(C2CCCC2)C[C@H]1c1nc(-c2ccncc2)no1	-20.0%
CN(C)C[C@@H]1CN(Cc2cccnc2)C[C@H]1NC(=O)Cc1ccsc1	-19.2%
CC1=C[C@@H](CNS(=O)(=O)c2ccccc2)[C@H](C(C)C)C[C@H]1CC(=O)NCc1ccccn1	i
Cc1noc(C)c1[S+](=O)([O-])N1CCc2nc(C(C)C)nc(-c3ccc(Cl)cc3)c2CC1	9.6%
O=C(Cc1cccc(Cl)c1)N1CCC2(COc3ccncc3[S+](=O)([O-])N2)C1 (stereo not drawn)	-25.8%
CC(C)CCN(C)C(C)c1cccs1 (stereo not drawn)	-9.7%[44.1 µM]
Cc1cccc(-n2nc(C)c(CCC(=O)N3CCSCC3)c2Oc2ccccc2)c1	-1.6%
CC(=O)N1CC2(CCCN2C(=O)CCC(=O)O)Cc2ccccc21 (stereo not drawn)	18.5%
COc1cccc(C(=O)N2CCC(n3cc(-c4nc(-c5ccccc5)no4)nn3)CC2)c1	-6.9%
O=C1NCCCCCCN(S(=O)(=O)c2ccc3c(c2)OCCO3)[C@H]2CCC[C@@H]12	-1.6%
CN(C)c1nc2c(c(=O)[nH]1)CCN(Cc1ccc(Br)cc1)CC2	2µM*
CCOC(=O)c1cnc2ccc(Cl)cc2c1Nc1ccc(N2CCOCC2)cc1	8.91µM*
O=C(NCCc1ccncc1)C1c2ccccc2C(=O)N(Cc2ccccc2)C12CCCC2 (stereo not drawn)	-29.2%
Cc1ccc(Cl)cc1Nc1nn2c(=O)c3ccc(C(=O)NC(C)c4ccccc4)cc3nc2s1 (stereo not drawn)	7.94µM*
CC(=O)N1CCN([C@H]2[C@@H]3OC[C@@H](O3)[C@@H](NC(=O)NC3CCCCC3)[C@@H]2O)CC1	28.8%[44.1 µM]
SMILES	Pf Dd2 growth
O=C(NC1CCCCCCC1)C1CCCN(c2cnn(Cc3ccccc3)c(=O)c2)C1 (stereo not drawn)	-40.3%
COCC1(CNCc2cn(C)c3ccccc23)C[C@@H](O)[C@@H](O)C1 (stereo partly drawn)	i
CCS(=O)(=O)c1ncc(Cl)c(C(=O)Nc2c(C(=O)Nc3cccc(C)c3)oc3ccccc23)n1	-22.0%
CC(C)NC(=O)NC[C@H]1OC[C@@H](NCc2cccnc2)[C@@H]1O	7.2%[44.1 µM]
Cc1ccc(NC(=O)N(C)CC2CCOCC2)cc1F	-23.2%
Cc1ccc(Cl)cc1N1CCN(C(=O)CCC(=O)Nc2ccc3nc(N4CCC(C)CC4)cc(C)c3c2)CC1	3.55µM*
C#CCNC(=O)CC[C@H]1CNC(=O)[C@@H]2[C@@H](CCN2Cc2ccc(C)cc2)N1C	i
CC(=O)c1ccc(NC(=O)O[C@@H]2CO[C@H]3[C@@H]2OC[C@@H]3NC(=O)c2ccco2)cc1	i
COCCn1ncc(N2CCC(C(=O)Nc3ccc(F)cc3F)C2)cc1=O (stereo not drawn)	i
COc1cccc(S(=O)(=O)N2CCN(C3CCN(CCC(C)C)C3=O)CC2)c1 (stereo not drawn)	-29.3%
COc1ccccc1CN1CCc2nc(C(=O)Nc3cccc(C(F)(F)F)c3)oc2CC1	-7.4%
CC(=O)N1CCN(C[C@@H]2C=C(C)[C@H](Cc3nnc(-c4ccncc4)o3)C[C@H]2C(C)C)CC1	11.2µM*
O=C(NCc1ccc(F)cc1)c1cc(C2CC2)nc2onc(C3CCNCC3)c12	10µM*
O=C(NCc1ccccn1)c1ccc(CN2C(=O)NC3(CCS(=O)(=O)CC3)C2=O)cc1	i
CC(C)(O)C#Cc1ccc(C(=O)N2CCOCC2CC(=O)O)o1 (stereo not drawn)	15.3%
CCOc1ccc(-c2csc3ncnc(Nc4cccc(O)c4)c23)cc1	10µM*
O=C1N2CCCC2CN1C1CCN(Cc2ccc(C(F)(F)F)cc2)CC1 (stereo not drawn)	-19.5%
COc1ccc(N(CC(=O)NCCc2ccccc2)S(=O)(=O)c2c(C)nn(C)c2C)cc1	-13.3%
COc1cccc(-c2noc(-c3ccc(NCCCSC)nc3)n2)c1OC	i
CC(=O)N[C@H]1CC[C@]2(C)CC[C@@H](C(C)C(=O)NC3CC3)[C@H](O)[C@H]2[C@@H]1C (stereo partly drawn)	2.8%[44.1 µM]
COc1ccccc1C(=O)Nc1cc2c(cc1N1CCCC1)n(C)c(=O)c(=O)n2C	-1.8%
COc1ccc(NC(=O)O[C@@H]2C=C[C@H](c3c(C)nn(-c4ccccc4C)c3C)C2)cc1	i
COc1ccc(C(=O)N2CCC3(CC2)CC(Cc2nc(-c4ccccc4)no2)CCO3)cc1 (stereo not drawn)	i
O=C1CCN(C(=O)Cc2cccnc2)CCCC(c2nc(-c3cccnc3)no2)CCN1 (stereo not drawn)	i
COC[C@H]1C[C@@H](NC(C)=O)[C@H](O)[C@@H]1O	22.7%[76.6 µM]
SMILES	Pf Dd2 growth
O=C1CCCCCN1CCC(=O)N1CCCC(Nc2ccc(F)cc2)C1 (stereo not drawn)	-6.5%
CNCCNC(=O)C1CCN(c2nc(-c3ccccc3)nc3c2CCC3)CC1	12.6µM*
O=C(CSc1cn(CC(=O)N2CCCCC2)c2ccccc12)Nc1ccccc1	18.4%
N#Cc1ccc(CN2CCC3(CC2)CC(c2cccnc2)=NO3)cc1	i
Cc1nn(-c2ccc(C(C)(C)C)cc2)c(C)c1[C@@H]1C=C[C@@H](NC(=O)CC2(CC(=O)O)CCCC2)C1	4.1%
O=C(c1ccsc1)N1CC[C@@H]2COCCN(Cc3ccccc3)[C@@H]2C1	-6.7%
CS(=O)(=O)c1ccc(OCC2(CNC(=O)c3cccc(F)c3)C[C@@H](O)[C@@H](O)C2)cc1 (stereo partly drawn)	4.8%
CS(=O)(=O)N1CCC(C2CCN(C3CCSCC3)C2)CC1 (stereo not drawn)	-29.1%
Cc1ccc(Cl)cc1N1CCN(C(=O)c2cn(CC(C)C)c(=O)c3c2c2ccccc2n3C)CC1	3.16µM*
COc1ccc(C(=O)N2CCC3(C2)C(=O)N(C)c2ccccc23)cc1 (stereo not drawn)	-10.3%[44.1 µM]
COc1ccc(-n2nc(C(=O)Nc3cccc(C)n3)c3c4ccccc4n(C)c3c2=O)cc1	i
O=C(CCNc1c(-c2cccc(F)c2)nc2cnccn12)NCC1CCCO1 (stereo not drawn)	i
CN1C(=O)[C@H]2CN(Cc3c[nH]c4ccccc34)C[C@H]2C1=O	8.7%
Cn1cnc(S(=O)(=O)N2CCC(Cc3nncn3-c3ccccc3)CC2)c1	-2.3%
COc1cccc(C2C(C(=O)Nc3ccc(Cl)cc3)=C(C)Nc3nc4ccccc4n32)c1 (stereo not drawn)	-22.0%
COc1ccccc1C(=O)Nc1c(C(=O)N(CCN(C)C)Cc2ccco2)oc2ccccc12	6.31µM*
CCNC(=O)NC[C@@H]1C=C(C)[C@H](CC(=O)NCc2ccccn2)C[C@H]1C(C)C	-1.7%[44.1 µM]

Compound activity from PubChem BioAssay.
